# Laboratory results published in PubChem BioAssay (NCI).
# The panel holds about 83,000 compounds, 20% with a hit somewhere; the sample as a whole holds those more often.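 Single-dose data. Exposure time 48 hours. Values below 10 considered active.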 Unmarked numbers belong to inactive results. Active and inactive are the calls of the source.
# Assays:
# Test in all cases: NCI-60 one-dose screen, 48 h (100 = growth as untreated, 0 = no growth, -100 = all killed)
# Details in all cases: 10 µM unless noted
# [1] = test system: SR leukemia
# [2] = test system: RPMI-8226 leukemia
# [3] = test system: OVCAR-8 ovarian
# [4] = test system: OVCAR-5 ovarian
# [5] = test system: OVCAR-4 ovarian
# [6] = test system: SK-OV-3 ovarian
# [7] = test system: IGROV1 ovarian
# [8] = test system: OVCAR-3 ovarian
# [9] = test system: HS 578T breast
# [10] = test system: NCI/ADR-RES ovarian
SMILES,growth [1],growth [2],growth [3],growth [4],growth [5],growth [6],growth [7],growth [8],growth [9],growth [10]
CC(=O)n1nc(C(=O)OC(C)C)c2cc(C)c(C)cc21,84.6%,85%,96.8%,118%,2.77% (active),98.6%,106%,108%,96.6%,101%
COc1ccc2cc(-c3ccc(NC(C)=O)c(=O)o3)ccc2c1,88.2%,96.3%,97.1%,95%,101%,94.6%,108%,101%,93.8%,103%
Cc1nnc(NC(=O)c2nc(S(=O)(=O)Cc3ccc(F)cc3)ncc2Cl)s1,1.43% (active),37%,56.4%,85.6%,101%,101%,91.1%,21.8%,93.1%,93%
c1cnc2[nH]cc(-c3csc(-c4cn(CCCN5CCOCC5)c5ccccc45)n3)c2c1,2.93% (active),24.4%,62.4%,62.1%,45.1%,73.4%,35.3%,64.4%,28.5%,60.1%
CCOC(=O)c1c2c(n3ccc(C)cc13)C(=O)c1ccccc1C2=O,84.8%,98%,86.1%,109%,101%,103%,78%,88.2%,93.3%,95%
CN1CCN(Cc2ccc3c(NNC(=O)c4ccccc4)nc4cc(F)ccc4n23)CC1,7.6% (active),26.4%,17.6%,59.2%,24.1%,37.1%,21.7%,38.9%,70.6%,8.77% (active)
O=C1/C(=C/c2ccc(Cl)cc2)COc2ccc(O)c(O)c21,15%,1.87% (active),4.8% (active),-22.9% (active),27.6%,65.7%,-38% (active),-27.2% (active),20.4%,3.66% (active)
COc1cc(OC)c2sc(-c3ccc(-n4cncc4-c4ccc(OC)c(OC)c4)cc3)nc2c1,50.7%,33.3%,71%,79.5%,52.9%,84.8%,67.2%,43.7%,75.5%,56.4%
Cc1ccc(-c2nc3nc(-c4ccccc4)nc(N4CCNCC4)c3o2)cc1,-43% (active),-61.5% (active),-73.8% (active),-89.8% (active),-82% (active),-99.6% (active),-76.7% (active),-89.7% (active),-51.4% (active),-58.1% (active)
Cc1ccccc1NC(=O)c1sc2nc(C)c(C(=O)/C=C/c3ccccc3)cc2c1N,24.4%,-24.7% (active),6.75% (active),20.8%,51.3%,82%,10.3%,-5.72% (active),10% (active),1.11% (active)
CCO/C=N/C1=C(C#N)C(c2ccc(OC)cc2)c2sc3c(F)cccc3c2O1 (stereo not given),25.5%,7.6% (active),36.5%,63.8%,64.8%,49.6%,44.4%,8.12% (active),4.04% (active),16.9%
Cc1ccc(C2=Nc3c(N)ncnc3NC(c3ccc4c(c3)OCO4)C2)cc1 (stereo not given),15.8%,40.1%,81%,74.6%,87.6%,78.3%,32%,37.8%,78%,17.8%
O=C1N(Cc2ccccc2Cl)c2ccccc2C12NN=C(c1cccc(Cl)c1)S2 (stereo not given),-1.58% (active),30.5%,-23.5% (active),9.45% (active),-13.9% (active),-5.89% (active),20.2%,4.87% (active),3.21% (active),-17% (active)
COc1cccc(NC(=O)Cn2cc(CN3CCN(c4ccnc5cc(Cl)ccc45)CC3)nn2)c1,97.2%,48%,83.2%,93.5%,85.9%,74%,84.9%,101%,80.8%,94.7%
CCN(CC)CCOc1ccc(-c2c(-c3ccccc3)c(=O)oc3ccccc23)cc1,93.6%,90.9%,90.6%,95.6%,94.2%,79.1%,95.5%,104%,71.2%,84.8%
COc1ccc(C2=Nc3c/c(=C\c4c(O)[nH]c5ccc(Cl)cc45)ccc3=N2)cc1,2.44% (active),22.7%,51.7%,82.9%,64.2%,64.6%,75.3%,32.7%,41.8%,12.7%
CC[C@]12C=CCN3CC[C@@]4(c5cc(NC(=O)CCC(=O)OCc6cn(Cc7ccc(F)cc7)nn6)c(OC)cc5N(C)[C@H]4[C@@](O)(C(=O)OC)[C@@H]1OC(C)=O)[C@@H]32,94.2%,104%,103%,100%,98.2%,90.7%,108%,104%,108%,109%
Brc1c2c(c(Br)c3ccccc13)CCCC2,99%,100%,91%,104%,112%,89.5%,98.1%,110%,95.5%,107%
O=C1/C(=C/c2ccc(F)cc2)COc2ccc(O)cc21,1.11% (active),-19% (active),87.4%,96.9%,93.4%,123%,84.9%,92.4%,94.1%,93.2%
C=C(C)[C@@H]1CC[C@]2(C(=O)NCC#CCN3CCN(C)CC3)CC[C@]3(C)[C@H](CC[C@@H]4[C@@](C)(CCC#N)[C@H](C(=C)C)CC[C@]43C)[C@@H]12,-12.1% (active),33.6%,70.7%,64.5%,52.8%,72.6%,43.5%,54.2%,65.5%,55.8%
C=CCn1c(SCC(=O)NCc2cc(C)c(O)c(C)c2)nc2ccc(Cl)cc2c1=O,-34.1% (active),-100% (active),106%,88.4%,86.2%,109%,65%,101%,98.7%,97.1%
Cc1ccc(Cl)cc1Nc1nc(C(F)(F)F)ccc1C(=O)N/N=C/c1cccnc1,-5.74% (active),21%,25.1%,37.9%,8.59% (active),-15.3% (active),8.35% (active),33.9%,39.9%,13.9%
CCOC(=O)c1cc(-c2ccc([N+](=O)[O-])cc2)n(-c2ccc(C(=O)O)c(O)c2)c1C,67.1%,-3.07% (active),38.6%,114%,52%,95.6%,-11.3% (active),79.6%,67.8%,57.5%
Cc1oc(-c2ccc(Cl)cc2)nc1/C=C/C(=O)c1ccccc1,93.7%,90.9%,98.7%,115%,79.4%,100%,93%,97.5%,100%,104%
C#CCOc1ccc2ncnc(Nc3cccc(NC(=O)C=C)c3)c2c1,17.1%,80.2%,45.8%,89.6%,76%,60.6%,33.8%,60.6%,67.3%,80.2%
Cc1cccc2c1NC(=O)C2(c1ccc(O)cc1)c1ccc(O)cc1,89%,80.9%,4.88% (active),75.9%,-16% (active),89.5%,45.7%,25.6%,-5.53% (active),11%
